For 40 sequences, sensor-assay potency score (higher = more potent) results are on record in the OligoGym collection.
Also: reference of the scale not given here.

The target in the first assay is MYL4. The assay can be described thus: pooled miR-30 sensor sort-seq; sequence = guide strand. To be noted: shRNA.
Take TCTTGACATTCATCTCTTCAGG: the sensor-assay potency score (higher = more potent) is -0.927.

In turn, TTGAACTCTTCAATCTGGTCGG returned a sensor-assay potency score (higher = more potent) of 0.391.

In turn, ATCTTCATCTCTCCAGTCGGGG displayed a sensor-assay potency score (higher = more potent) of -0.885.

In the next assay the target is MYNN. The assay is described as above. The following applies: shRNA.
TAACAGTGTGCACAATATCTTG came in with a sensor-assay potency score (higher = more potent) of -1.2.

Sequence TTTTTCTTCACCATGATGCATG registered a sensor-assay potency score (higher = more potent) of -0.931.

As to TTATGTATTCTCATGTGCCTTC, the sensor-assay potency score (higher = more potent) turned out to be 0.676.

On to TGCTTCTGTAGATCGCACCAAA, for which the sensor-assay potency score (higher = more potent) was -1.32.

In turn, TAAATTTTTAATATCTGTGTAA had a sensor-assay potency score (higher = more potent) of -0.492.

TTGACCTCAACAATGTATCTGA yielded a sensor-assay potency score (higher = more potent) of 0.54.

Consider TCGATTATTATAATCTCGCAGA, for which the sensor-assay potency score (higher = more potent) is -0.633.

TTGAGATTGCTAGAAGTCGCAA: the sensor-assay potency score (higher = more potent) is -0.134.

The sequence TTTGAGATGACTTTTTCGCTAA showed a sensor-assay potency score (higher = more potent) of -0.185.

Consider TTTCTGAAATCCATCAGCCTTC, for which the sensor-assay potency score (higher = more potent) is -0.541.

As for TTATTTGTGCAACTTGTTCTAC, the sensor-assay potency score (higher = more potent) was 0.0284.

Take TTTGAGATAGTCAGCAGCCTGA: the sensor-assay potency score (higher = more potent) was -0.243.

Another assay deals with MYO1A. The assay is described as above. To be noted: shRNA.
In turn, TTGATTCGATTCACTATCCAGT registered a sensor-assay potency score (higher = more potent) of -0.284.

For TAAATCTTCTGTATGAGTGTGG, the sensor-assay potency score (higher = more potent) turned out to be 0.504.

TAAGACATCACCAGCTTGCTGG yielded a sensor-assay potency score (higher = more potent) of -0.216.

Consider TTGTCTAAGACGTTTGTGGATG, for which the sensor-assay potency score (higher = more potent) is -0.839.

On to TTCCTCTTGCTCTTCTTTCAGG, for which the sensor-assay potency score (higher = more potent) was -0.825.

TAGCACTTGTCGAATCTCCTCC: the sensor-assay potency score (higher = more potent) is 0.419.

Take TTGAGCTGCTTCACTAATCGGG: the sensor-assay potency score (higher = more potent) turned out to be 0.105.

In the case of TAGTCCACCTTTGTCCACGGTA, the sensor-assay potency score (higher = more potent) is -0.661.

For TTTTTGTAGCGTAGCTTGCTGT, the sensor-assay potency score (higher = more potent) is -0.784.

For TTCTCCTTGAACCTCACTGAGA, the sensor-assay potency score (higher = more potent) was -1.61.

TTGTCGAATCTCCTCCTCCGAG gave a sensor-assay potency score (higher = more potent) of -0.993.

The target in a further assay is MYO1D. The description is as above. The following applies: shRNA.
Sequence TTGAGCACAGGATTTGAACTGT returned a sensor-assay potency score (higher = more potent) of 0.338.

In turn, TAGTAGAGAGCAATTCTGCTAT returned a sensor-assay potency score (higher = more potent) of 0.00249.

As for TTTCTCAACCATATCTGTCTTA, the sensor-assay potency score (higher = more potent) was found to be 0.187.

For TTAAGTAAGATGATCCTTGGAG, the sensor-assay potency score (higher = more potent) amounted to 0.286.

On to TTCAAGAAACATTTCATCGGTG, for which the sensor-assay potency score (higher = more potent) worked out at 0.501.

The sequence TATAGTTGTAGGATGAAAGGGA came in with a sensor-assay potency score (higher = more potent) of 0.615.

The sequence TTCAAAACTGTTGTTGTCGAAG registered a sensor-assay potency score (higher = more potent) of -0.485.

TTGTTCTTGCTTCAGAACCAGC returned a sensor-assay potency score (higher = more potent) of -1.43.

With TTGTTCTGAACCTCCTTGGAGT, the sensor-assay potency score (higher = more potent) was -0.407.

Turning to TTAGTTTCTTGACAGCCTCTTT, the sensor-assay potency score (higher = more potent) was -0.583.

TAGATGTTCAACAACTTGTAAG gave a sensor-assay potency score (higher = more potent) of -1.57.

A further assay deals with MYO1F. The description is as above. The following applies: shRNA.
As to TCATTTTGCATGACCACGCGGG, the sensor-assay potency score (higher = more potent) is -0.396.

In turn, TTCTTCACTTTCTCTCGCCCAA had a sensor-assay potency score (higher = more potent) of -0.544.

On to TTCTGGAAGATCTCGAAGCCGT, for which the sensor-assay potency score (higher = more potent) was -0.863.
